Results filed as inconclusive are left out. The source made the active and inactive calls. Calls follow the shape of the dose curve; as a rule, active = well fitted cell-killing curve with a large enough effect in the repeat runs; inconclusive = weak or mixed curves, or effect the other way; inactive = flat fitted curve, though single readings scatter. Starred links: 1 amine or outer side, 2 acyl side, 3 side chain; linkers in the order of their positions; H or OH if unused. Positions of bridges follow the written chain, without caps; N, C: chain ends. Non-standard residues stand in square brackets, D forms with d. Residues, ends and D or L forms follow the SMILES beside them. Chains are numbered I, II in the order given. Actinocin(9to1) = Cc1c2oc3c(C)ccc(C(=O)[*:1])c3nc-2c(C(=O)[*:2])c(N)c1=O; NMeV = CN[C@H](C(=O)O)C(C)C; Sar = CNCC(=O)O
% is scaled to controls: 0 for no effect and ±100 for the full control effect.

This assay in a line: qHTS RealTime-Glo MT Cell Viability Assay in HEK293 cells - 0 hour (AID 1224880). Also: top concentration of the series differs between compounds; nearly all actives have a fitted effect of over 45% in size. The following applies: RealTime-Glo luminescence; series mostly up to 76.8 µM; activity change, negative = cytotoxicity: at the top concentration. The method in brief:
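Cells were seeded together with NanoLuc luciferase and a prosubstrate that viable cells reduce to a luciferase substrate. After a 5 h incubation at 37 C/5% CO2, compounds were added and luminescence was measured repeatedly during 40 h of treatment.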
In the case of `CC(C)(C)NCC(O)c1cc(O)cc(O)c1` (stereo not given), the “activity change, negative = cytotoxicity” value was -0.164% [at 35.3 µM] (inactive).
Turning to `Cc1c2oc3c(C)ccc(C(=O)N[C@@H]4C(=O)N[C@H](C(C)C)C(=O)N5CCC[C@H]5C(=O)N(C)CC(=O)N(C)[C@@H](C(C)C)C(=O)O[C@@H]4C)c3nc-2c(C(=O)N[C@@H]2C(=O)N[C@H](C(C)C)C(=O)N3CCC[C@H]3C(=O)N(C)CC(=O)N(C)[C@@H](C(C)C)C(=O)O[C@@H]2C)c(N)c1=O` (I: T[dV]P[Sar][NMeV] / II: T[dV]P[Sar][NMeV]; ester I:1-I:C, II:1-II:C; linker I:N-II:N via Actinocin(9to1)), the Potency entry is “inactive”.
For the compound `C#CC(C)(CC)OC(=O)c1ccccc1C(=O)O` (stereo not given), the “activity change, negative = cytotoxicity” value was 0.404% [at 35.3 µM] (inactive).
The same measure, in the same setting: then `CC(C)(C)NCC(O)COc1ccccc1OCC1CCCO1` (stereo not given), with -6.4% [at 35.3 µM] (inactive).
`COc1ccc(Cc2cnc(N)nc2N)cc1OC`: the “activity change, negative = cytotoxicity” value was 5.03% [at 35.3 µM] (inactive).
Still for that read-out and setting: then `C=CS(=O)(=O)O`, with 3.91% (inactive).
`CC(=O)C1=C(C)[C@@H]2C[C@@]3(C1)[C@H](C)CC[C@H]3C2(C)C`: the Potency entry was “inactive”.
Still for that read-out and setting: the result for `O=S(=O)(O)c1ccc2nc(-c3ccccc3)[nH]c2c1` reads “inactive”.
On to `Cc1scc2c1N(C(=O)CN1CCN(C)CC1)c1ccccc1NC2=O`, for which the “activity change, negative = cytotoxicity” value is 3.86% [at 35.3 µM] (inactive).
Consider `COC(c1ccccc1)(c1ccccc1)[C@H](Oc1nc(C)cc(C)n1)C(=O)O`, for which the “activity change, negative = cytotoxicity” value was -9.53% [at 35.3 µM] (inactive).
As for `OCCN1CCNCC1`, the Potency entry is “inactive”.
Take `C1COC(NC(C2CC2)C2CC2)=N1`: the “activity change, negative = cytotoxicity” value is 5.31% [at 35.3 µM] (inactive).
For the compound `CC(=O)CC(=O)Nc1ccc2[nH]c(=O)[nH]c2c1`, the “activity change, negative = cytotoxicity” value is 6.62% (inactive).
Still for that read-out and setting: the result for `CCN(CC)C(=O)Nc1ccc(OCC(O)CNC(C)(C)C)c(C(C)=O)c1` (stereo not given) reads 5.8% [at 35.3 µM] (inactive).
As to `CCCOC(=O)c1cc(O)c(O)c(O)c1`, the Potency result is “inactive”.

Values taken from PubChem BioAssay (Tox21).
